# ATXN viability – viability counter-screen for ATXN expression inhibitors; S2 cells (HEK-293 line with an ATXN2-luciferase reporter) viability, CellTiter-Fluor protease fluorescence, 24 h; Potency, µM (top dose mostly 56.7 µM), actives largely listed as cytotoxic; 400,000 compounds, 0.49% hits; also: nearly all actives have a fitted effect of over 40% in size
# TGFb inhibitor – blocks TGF-b signaling. HepG2 CAGA-GFP TGF-b/SMAD3 reporter, GFP fluorescence, 18 h; TGF-beta stimulated, 500 pg/mL final. Potency, µM (top dose mostly 46.1 µM), without a hit: at the highest dose activity, negative = inhibition, actives largely listed as inhibitors. 410,000 compounds, 1.2% hits; also: % is scaled to controls: 0 for no effect and ±100 for the full control effect; nearly all actives have a fitted effect of over 65% in size
#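 HEPG2 CAGA-GFP cells (1000/well, DMEM with 1% FBS) were pre-incubated 2 h at 37 degrees C, given compound by pin tool, then stimulated with TGF-beta at 500 pg/mL final for 18 h before per-cell GFP fluorescence imaging.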
# HT1080 IDH1KD tx – kills HT-1080 cells with IDH1 knockdown. HT-1080 IDH1 knockdown viability, ATP luminescence, 48 h. Potency, µM (highest dose often 46.1 µM), without a hit: top-dose activity, negative = toxicity, usual class: cytotoxic. 360,000 compounds, 2% hits. AID 686971;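 also: 0% = DMSO wells and -100% = cell-free medium wells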
#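 Knockdown cells (IDH1KD HT-1080) received compounds 2 h after plating at 750 cells/well and were kept 48 h at 37 °C in 5% FBS RPMI. A CellTiter-Glo luminescence read gave % activity for curve fitting.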
# HT1080-NT tox – kills 2HG-producing HT-1080-NT fibrosarcoma cells | 360,000 compounds, 1.6% hits | Potency, µM (highest dose often 46.1 µM), for inactives: top-dose activity, negative = less viability, hits mostly cytotoxic | HT-1080-NT fibrosarcoma viability, CellTiter-Glo ATP luminescence, 48 h;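 also: NT is the 2HG producing partner of a matched IDH1 knockdown line; 0% = DMSO-treated cells and -100% = media-only wells without cells; nearly all actives have a fitted effect of over 55% in size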
#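 A 48-hour cytotoxicity screen used HT-1080-NT cells plated 2 hours before compound delivery. ATP-based CellTiter-Glo luminescence measured viability, normalized to DMSO and no-cell controls.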
# HepG2 tox – kills HepG2 cells in TGF-b inhibitor counter-screen | 410,000 compounds, 0.76% hits | Potency, µM (doses to about 46.1 µM), without a hit: top-dose activity change, negative = cytotoxicity, most hits filed as cytotoxic | AID 588856 | HepG2 CAGA-GFP viability, ATP luminescence, 18 h
#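 CellTiter-Glo luminescence gave cytotoxicity after 18 hours at 37 degrees C. The cells were HepG2 CAGA-GFP in 1% FBS DMEM, stimulated with 500 pg/mL TGF-beta after compound addition. %Activity was normalised to no-cell wells (complete cell-killing) and DMSO (no toxicity), and curves were fitted and classified.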
# ATXN2 expr inh – inhibitors of ATXN2 expression; HEK-293 ATXN2-luciferase reporter, luminescence, 24 h; Potency, µM (top dose mostly 57 µM), without a hit: top-dose activity change, negative = inhibition, hits mostly inhibitors; 360,000 compounds, 0.72% hits; AID 1745845; also: % is scaled to controls: 0 for no effect and ±100 for the full control effect; nearly all actives have a fitted effect of over 55% in size
#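 qHTS (up to 57 uM final) was run with 24 h compound exposure of reporter cells at 37 °C. Each well was multiplexed: SteadyGlo luminescence measured ATXN2-luciferase expression after a fluorogenic Gly-Phe-AFC viability readout (25 uM final).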
# * hit, by the source's call; i = inactive; ? = inconclusive; nt = not tested or not shown; ! = not active in a repeat. In the library only some 3.8% were active in any assay of this set; here they are far more common. Calls follow the shape of the dose curve; as a rule, active = well fitted curve in the direction sought with a large enough effect; inconclusive = small, poorly fitted or top-dose-only effect, or another doubt; inactive = no such curve, though single readings can be large; an effect the other way counts as inactive or inconclusive. Potency is read from the fitted curve at half-maximal effect.
SMILES,ATXN viability,TGFb inhibitor,HT1080 IDH1KD tx,HT1080-NT tox,HepG2 tox,ATXN2 expr inh
C[C@H]1CN([C@@H](C)CO)C(=O)c2cccc(NC(=O)Nc3ccc(C(F)(F)F)cc3)c2O[C@@H]1CN(C)Cc1ccc(Cl)c(Cl)c1,14µM*,?,?,?,13µM*,0%
O=[N+]([O-])c1ccc(N=Nc2c(O)[nH]c3ccc(F)cc23)cc1,?,-1%,17%,20%,0%,-13%
Cc1c(C(=O)N/N=C/C(C)C)[nH]c2c([N+](=O)[O-])cccc12,i,-29%,2.6µM*,?,-26%,-25%
COc1ccc(C(NC(=O)C2CCN(CCOc3ccc(Cl)cc3Cl)CC2)c2ccccc2C)cn1 (stereo not drawn),nt,?,23%,-7%,-102%,?
CCN(CC)c1cc(C)c2cc(NC(=O)/C=C/c3cc(OC)c(OC)c(OC)c3)ccc2n1,nt,16µM*,nt,nt,10µM*,nt
c1cc2c3c(c1)CCCN3CCC2,nt,-8%,nt,nt,1%,nt
CC(=O)N1CCC[C@H]1C(=O)NCC1Cc2cc(-c3cnccn3)cc(Cl)c2O1 (stereo partly drawn),i,nt,nt,nt,nt,nt
COc1ccc(Cl)cc1C(=O)Nc1ccc(NC(C)=O)cc1,i,?,-2%,0%,10%,-3%
COc1ccc(-c2nc(SCCOc3ccccc3Cl)n3[nH]c(=O)cc3n2)cc1,i,?,nt,nt,-21%,-7%
Cc1cc(C)cc(NC(=O)CCC(=O)N2CCSc3ccccc32)c1,?,11µM*!,0%,-1%,-1%,-13%
CCCN1/C(=C2/SC(=S)N(CC)C2=O)C=Cc2ccccc21,?,-17%,0%,13%,-27%,-7%
CC(C)c1ccc(C(O)P(=O)(OC2CCCCC2)OC2CCCCC2)cc1 (stereo not drawn),32µM*,?,?,?,-133%,nt
CC1CCN(S(=O)(=O)c2ccc3[nH]ccc3c2)CC1,nt,6%,nt,nt,-1%,nt
O=C(c1ccccc1)N1N=C(C(F)(F)F)CC1(O)c1ccccc1O (stereo not drawn),?,8.9µM*,-18%,-11%,7.1µM*,nt
Cc1ccc(NC(=S)/C(C#N)=C2/Nc3ccccc3S2)cc1,i,20µM*,-19%,?,-38%,nt
Cn1nc(C(=O)OCc2ccc(F)cc2)c2ccccc2c1=O,i,11%,7%,0%,-13%,-21%
Fc1ccc(OCCCCCCN2CCCC2)cc1,i,?,-4%,7%,-33%,-4%
Fc1ccc(-c2nc(-c3cccs3)[nH]c2-c2ccc(F)cc2)cc1,?,14µM*,-17%,-4%,-39%,-4%
OCCN1CCN(c2ncnc3c2ncn3[C@H]2CN(Cc3ccc(-c4ccccc4)cc3)C[C@@H](CO)O2)CC1,nt,-6%,?,21µM*,-34%,?
O=C(CCn1cnc2onc(-c3ccc(F)cc3)c2c1=O)Nc1ccc(F)c(Cl)c1,nt,nt,nt,nt,-69%,nt
COc1ccc(C(=O)Oc2cc3c4c(c2)C(C)=CC(C)(C)N4C(=O)C3=O)cc1OC,i,2%,-4%,0%,-8%,7%
Clc1ccc2c(N3CCCC3)ccnc2c1,i,-8%,-14%,-21%,-36%,-35%
Cc1ccc(C(=O)Nc2ncc(Cc3ccc(F)cc3)s2)o1,?,13%,?,-9%,4%,54%
CC(C)(C)OC(=O)NCCc1nnc(S(=O)(=O)Cc2ccc(Cl)cc2Cl)o1,nt,10µM*,16µM*,18µM*,14µM*,?
C=C1C[C@@]23C[C@]1(O)CC[C@@H]2[C@]12C=C[C@@H](O)[C@](C)(C(=O)O1)[C@H]2[C@H]3C(=O)O,i,nt,nt,nt,nt,nt
SMILES,ATXN viability,TGFb inhibitor,HT1080 IDH1KD tx,HT1080-NT tox,HepG2 tox,ATXN2 expr inh
C/C(O)=C(/C#N)c1nc2ccccc2[nH]1,i,13%,-1%,0%,-3%,3%
c1ccc(OCCNc2nc(NCC3CC3)nc3cc(-c4ccccc4)sc23)cc1,16µM*,?,?,15µM*,-92%,?
O=C(CCCN1C(=O)/C(=C/c2ccccc2Cl)SC1=S)Nc1ccccn1,i,?,5%,-2%,-15%,17µM*
C=CS(=O)(=O)N(Cc1ccccc1Br)[C@H](CO)Cc1ccccc1,13µM*,?,?,?,-68%,16µM*
O=Cc1ccc(-c2cccs2)s1,i,5.6µM*,-8%,-5%,-10%,?
CCCCNc1cc(NC(C)=O)cc2cc(OC)c(OC)cc12,i,10µM*,-21%,-21%,-31%,-16%
CCC1Sc2ccc(S(=O)(=O)CCC(=O)Nc3ccc(OC(F)(F)F)cc3)cc2NC1=O (stereo not drawn),?,?,0%,-11%,10µM*,nt
COc1cccc(NC(=O)c2ccc3c(c2)OCCO3)c1,i,-24%,?,?,14µM*,?
O=C(O)CCC(=O)N1CCN(S(=O)(=O)c2ccc3ccccc3c2)CC1,i,2%,-2%,-8%,-6%,21%
O=C(NC(=S)Nc1cccc(S(=O)(=O)NC2=NCCC2)c1)c1cc(-c2ccco2)nc2ccccc12,?,-14%,1.6µM*,9.2µM*,2%,-14%
O=C(C[n+]1ccccc1Cl)c1ccc2c(c1)CCCC2,nt,-4%,nt,nt,-73%,nt
O=c1[nH]c2ccccc2nc1-c1nnnn1C1CCCC1,i,nt,8%,-1%,nt,-24%
Cc1csc(NC(=O)c2cn3ccccc3n2)n1,i,0%,?,?,-64%,4µM*
Cc1coc2cc3oc(=O)c(CC(=O)NCc4ccc(F)cc4)c(C)c3cc12,nt,0%,nt,nt,2%,nt
COc1ccccc1-c1nnc2sc(-c3cc4ccccc4o3)nn12,?,15%,1.5µM*,?,-3%,-16%
COc1cccc(CNC(=O)c2ccc3nc(-c4ccc(F)cc4)c(-c4ccc(F)cc4)nc3c2)c1,i,-1%,nt,nt,-17%,-2%
CC(=O)Nc1ccc(S(=O)(=O)NC2=NCN(C(C)C)CN2)cc1,i,15%,nt,nt,1%,-7%
CCc1ccccc1N1CC(c2nc3ccccc3n2CCC2CCCCC2)CC1=O (stereo not drawn),28µM*,?,nt,nt,10µM*,?

# Source: PubChem BioAssay
